Gal4-VP16 FLuc = VP16 counterscreen qHTS for inhibitors of ROR gamma transcriptional activity; AID 2546, 2010; Drosophila S2 Gal4-VP16 UAS-luciferase, luminescence, 20 h; 310,000 tested, 3.5% active; Potency, µM (doses to about 53.6 µM), actives largely listed as inhibitors;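 further: Gal4-VP16 expression switched on by copper sulfate through the metallothionein promoter; nearly all actives have a fitted effect of over 50% in size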
ALOX12 inh = Primary qHTS assay for inhibitors of human arachidonate 12S-lipoxygenase (ALOX12): Round 2; Polyunsaturated fatty acid lipoxygenase ALOX12 (Homo sapiens), P18054; AID 1671190, 2021; purified 12hLO, xylenol orange hydroperoxide absorbance; 580,000 tested, 1.1% active; Potency, µM (highest dose often 108 µM), hits mostly inhibitors
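Purified human 12hLO at 150 nM in 25 mM Hepes, 0.01% Triton X-100, pH 7.0, preincubated 15 min at room temperature with compound. Reaction started with 40 uM arachidonic acid, 30 min at room temperature. Hydroperoxide measured by Fe-xylenol orange, 573/405 nm absorbance ratio.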
ELG1 DNA repair = qHTS screen for small molecules that inhibit ELG1-dependent DNA repair in human embryonic kidney (HEK293T) cells expressing luciferase-tagged ELG1; HEK293T ELG1-luciferase reporter, luminescence, 16 h; DNA damage induced by 5-fluorouridine; Potency, µM (doses to about 46.1 µM), actives largely listed as inhibitors; 330,000 tested, 2.3% active; further: nearly all actives have a fitted effect of over 55% in size
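In this reporter screen, reduction of luminescence relative to DMSO vehicle indicated activity. Compounds and 5-fluorouridine were added together to 2,000 cells per well, incubated for 16 hr at 37 °C, then developed with ONE-Glo.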
DT40 TDP1 CPT = qHTS for Inhibitors of human tyrosyl-DNA phosphodiesterase 1 (TDP1): qHTS in cells in presence of CPT | chicken DT40 Tdp1-/-;hTDP1 cells + 20 nM CPT, ATP luminescence, 48 h | Potency, µM (highest dose often 46.2 µM), hits mostly inhibitors | 420,000 tested, 12% active | AID 686979, 2013; further: nearly all actives have a fitted effect of over 55% in size
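Chicken DT40 Tdp1-/- cells complemented with human TDP1, 400 cells/well, exposed to compounds plus 20 nM camptothecin for at least 48 h at 37 C; viability read as ATP content by CellTiter-Glo luminescence.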
DT40 TDP1 no CPT = qHTS for Inhibitors of human tyrosyl-DNA phosphodiesterase 1 (TDP1): qHTS in cells in absence of CPT. DT40 Tdp1-/- hTDP1 cells, no CPT, ATP luminescence, 48 h. Potency, µM (titrated, usually from 46.2 µM), actives largely listed as inhibitors. 420,000 tested, 15% active; further: nearly all actives have a fitted effect of over 55% in size
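Chicken DT40 Tdp1-/- cells stably complemented with human TDP1 were seeded at 400 cells/well with DMSO in place of 20 nM camptothecin. After compound pinning, cells grew at least 48 hr at 37 °C; viability read by CellTiter-Glo luminescence.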
RORgamma inh = qHTS for inhibitors of ROR gamma transcriptional activity; Nuclear receptor ROR-gamma (Mus musculus), P51450; Drosophila S2 Gal4-RORgamma UAS-luciferase reporter, 20 h; Potency, µM (doses to about 53.6 µM), hits mostly inhibitors; 310,000 tested, 5.4% active; further: nearly all actives have a fitted effect of over 60% in size
Target sequence (P51450 whole entry, looked up, the tested form may be a part): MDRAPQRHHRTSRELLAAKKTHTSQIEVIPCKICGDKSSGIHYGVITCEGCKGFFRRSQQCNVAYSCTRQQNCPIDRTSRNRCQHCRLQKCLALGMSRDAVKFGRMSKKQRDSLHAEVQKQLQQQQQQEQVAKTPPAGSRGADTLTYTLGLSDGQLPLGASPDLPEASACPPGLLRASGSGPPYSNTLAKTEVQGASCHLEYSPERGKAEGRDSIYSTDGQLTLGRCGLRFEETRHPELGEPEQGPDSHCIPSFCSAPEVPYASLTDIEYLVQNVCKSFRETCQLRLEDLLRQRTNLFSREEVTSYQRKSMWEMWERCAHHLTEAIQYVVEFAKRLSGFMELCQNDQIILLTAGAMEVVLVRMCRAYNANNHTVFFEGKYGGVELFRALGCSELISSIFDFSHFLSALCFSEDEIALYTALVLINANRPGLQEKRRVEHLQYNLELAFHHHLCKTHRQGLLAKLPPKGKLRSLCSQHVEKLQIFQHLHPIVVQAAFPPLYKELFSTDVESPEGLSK
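Stably transfected Drosophila Schneider cells are the test system, with ROR gamma fused to Gal4 and luciferase under UAS control; luminescence is read after 20 hr of 700 uM copper sulfate induction at ambient temperature.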
Numbers stand for hits; – = inactive; ? = inconclusive; · = no result given; [ ] = dose if it differs, or a comment. Most compounds without a hit are left out; they make up all but 15% or so of the library. The call rests on the fitted dose curve; in most records, active means well fitted curve in the direction sought with a large enough effect; inconclusive means small, poorly fitted or top-dose-only effect, or another doubt; inactive means no such curve, though single readings can be large; an effect the other way counts as inactive or inconclusive.

SMILES	Gal4-VP16 FLuc	ALOX12 inh	ELG1 DNA repair	DT40 TDP1 CPT	DT40 TDP1 no CPT	RORgamma inh
O=C(Cn1c(NCCO)nc2ccccc21)Nc1cccc(S(=O)(=O)N2CCCC2)c1	·	–	?	?	10µM	·
Cc1ccccc1C(=O)c1cccn1CC(=O)NCCCN1CCCCC1	–	–	–	–	–	–
O=C(NCc1ccccc1Cl)c1ccc(CS(=O)(=O)c2ccc(Br)cc2)o1	·	?	·	23µM	13µM	·
CC(C)=CCC1=C(OCC(=O)O)C(=O)c2ccccc2C1=O	2.2µM	–	–	23µM	29µM	?
Cn1cc(CCC(=O)NCc2cccc(Cl)c2)c2ccccc21	–	–	?	–	–	?
Cc1ccccc1OCCn1cc(C(=S)N2CCN(C)CC2)c2ccccc21	–	?	–	?	14.6µM	12.6µM
Cc1ccc(C)c(NC(=S)NC(NC(=O)N(C)C)C(Cl)(Cl)Cl)c1 (configuration not stated)	–[0.365 µM]	?	–	–	–	–
CCOc1ccccc1Oc1c(C)oc2cc(OCC(=O)Nc3ccc(O)cc3C)ccc2c1=O	·	–	·	·	·	·
CSCCC(c1nc2ccccc2[nH]1)n1c(=O)c(-c2cc3ccccc3[nH]2)nc2ccccc21 (configuration not stated)	·	–	·	?	?	·
Cc1cccc(OCC(=O)N(Cc2ccco2)c2c(N)n(Cc3ccccc3)c(=O)[nH]c2=O)c1	·	–	–	–	–	·
CCOC(=O)c1ccc(Nc2nc(-c3cccnc3)nc3ccccc23)cc1	?	–	?	16.4µM	9.2µM	–
O=C(Nc1ccc(Cn2cccn2)cc1)c1ccc(COc2ccccc2Br)cc1	?	–	–	13µM	15µM	?
C/C(=N\NC(=O)CNc1cccc(C(F)(F)F)c1)c1cccs1	–	–	–	–	?	–
Cc1ccsc1C(=O)NNC(=O)Nc1ccc(Cl)c(Cl)c1	–	?	?	–	–	–
CC(=O)N1CC2(Cc3ccccc31)CN(C(=O)Cc1ccccn1)C2	·	–	·	·	·	·
COc1ccc(-c2n[nH]c3c2CC(=O)N(CCOc2ccccc2)C3)cn1	·	–	·	·	·	·
Cc1sc2ncnc(SC(F)F)c2c1C	·	–	·	·	·	·
CC(=O)Nc1ccc(C(=O)N/N=C/c2ccccc2OC(=O)c2ccc(Cl)cc2)cc1	–	–	?	9.2µM	10µM	?
CCCCN(C)C(=O)Cc1c(OC)ccc2cc(Br)ccc12	–	–	–	23µM	18µM	–
CCCCCn1c(=O)[nH]c2cc(C(=O)NCCN(CC)CC)ccc2c1=O	–	–	–	9.2µM	21µM	–
CCN(CC)c1ccc(-c2n[nH]c(=S)n2-c2ccccc2C)cc1	–	–	?	21µM	18µM	?
O=C(COC(=O)/C=C/c1ccc(S(=O)(=O)N2CCOCC2)cc1)NCc1ccc(F)cc1	–	–	–	3.7µM	12µM	–
CC(=O)NCCc1nc2ccccc2n1CCOc1ccccc1C	–	–	–	?	?	–
Cc1ccc(N2C(=O)c3ccccc3C2C(=O)c2ccc(C)c(C)c2O)cc1 (configuration not stated)	–	?	–	?	18.4µM	–
N=c1oc2ccccc2cc1-c1nc(-c2ccc(Cl)cc2)cs1	?	–	–	–	–	?
SMILES	Gal4-VP16 FLuc	ALOX12 inh	ELG1 DNA repair	DT40 TDP1 CPT	DT40 TDP1 no CPT	RORgamma inh
Cc1cc(C)c(NC(=O)c2ccc(CNS(=O)(=O)c3cc(C(F)(F)F)ccc3Cl)cc2)c(C)c1	–	–	–	20.6µM	16.4µM	–
O=C(COc1ccccc1)NC(NC(=S)Nc1ccccc1O)C(Cl)(Cl)Cl (configuration not stated)	–	–	–	?	–	–
O=C(Nc1ccc(C(F)(F)F)cc1)C1CCCCN1S(=O)(=O)c1ccccc1 (configuration not stated)	·	?	–	9.2µM	29µM	·
CC1CC(C)CN(C(=O)c2cc(S(=O)(=O)N3CCCCC3)ccc2Cl)C1 (configuration not stated)	·	–	–	16.4µM	14.6µM	·
COc1cccc2c1C(CO)N1C(C#N)C3CC(C(=O)O)C(C1C2)N3C (configuration not stated)	10µM	–	0.33µM	0.18µM	0.21µM	7.1µM
CC(=O)Nc1ccc(N2C(=O)CC(Sc3nc4ccccc4s3)C2=O)cc1 (configuration not stated)	–[10 µM]	–	–	?	?	2.2µM
O=C(Nc1ccc(Cl)c(Cl)c1)c1n[nH]c(=O)c2ccccc12	·	–	·	·	·	·
O=C(O)c1cc(-c2ccco2)[nH]n1	–	–	–	–	–	–
CCOc1ccc2nc(N3CCN(C(=O)c4ccc(S(=O)(=O)CC)cc4)CC3)sc2c1	·	–	·	18.4µM	18.4µM	·
O=C1CN(C(=O)COC(=O)CCC(=O)c2ccc(Cl)cc2)c2ccccc2N1	·	–	?	–	–	·
O=[N+]([O-])c1cccc(/C=C/c2ccncc2)c1	–	–	?	–	–	–
c1ccc(Nc2nc(N3CCCC3)nc(N3CCCC3)n2)cc1	–	–	?	?	–	–
COc1ccc(C)cc1-n1nnnc1SCC(=O)Nc1cccnc1Cl	?	–	?	?	21µM	?
Cc1ccsc1C(=O)N1CCCCCC1c1nnc(-c2ccccc2)o1 (configuration not stated)	·	–	·	·	·	·
COC(=O)c1ccc(N)c(N=CC2=C(O)CC(C)(C)CC2=O)c1	?	–	?	–	?	13µM
COc1ccc(C(CCN)Cc2ccccc2)cc1 (configuration not stated)	–[10 µM]	–	–	29µM	21µM	–
O=C(N/N=C/C=C/c1ccc2c(c1)OCO2)c1ccc([N+](=O)[O-])cc1	10µM	–	–	–	–	2µM
CCC(=O)Nc1ccc2c3c(cccc13)CC2	·	–	·	·	·	·
